One may read the AC50 as the concentration giving half of the maximal activity seen.

Activity calls are given as the source filed them. The calls were made as follows: active = hit-call score of the fitted dose curve at least 0.9, where 1 is the maximum; inactive = score below 0.9.

The results in this text go back to PubChem BioAssay (EPA / NIEHS).

Read-out in the assay: Monocyte Chemoattractant Protein-1 (MCP1), CCL2 (gene 6347)
The experiment in a line: BSK_LPS_MCP1: BioMAP Diversity Plus: LPS Assay for Monocyte Chemoattractant Protein-1 (MCP1) Biomarker Activity (AID 2283081).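 As to AC50: co-culture stimulated with LPS.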 To be noted: primary human HUVEC with PBMC; actives raise or lower the signal. As for the experimental part:
BSK_LPS is a cell-based, multiplexed-readout assay that uses umbilical vein endothelium and peripheral blood mononuclear cells, a human vascular primary cell co-culture, with measurements taken at 24 hours after chemical dosing in a 96-well plate.BSK_LPS_MCP1 is an assay component measured in the BSK_LPS assay. It measures MCP-1 antibody related to regulation of gene expression using ELISA technology.Data from the assay component BSK_LPS_MCP1 was analyzed into 1 assay endpoint. This assay endpoint, BSK_LPS_MCP1, was analyzed with bidirectional fitting relative to DMSO as the negative control and baseline of activity. Using a type of binding reporter, gain or loss-of-signal activity can be used to understand changes in the signaling as they relate to the gene CCL2. Furthermore, this assay endpoint can be referred to as a primary readout, because this assay has produced multiple assay endpoints where this one serves a signaling function. To generalize the intended target to other relatable targets, this assay endpoint is annotated to the cytokine intended target family, where the subfamily is chemotactic factor.
The levels of cell surface (or secreted, indicated by the prefix "s") biomarker endpoints were measured by ELISA. Overt cytotoxicity to cells in confluent adherent cultures (all systems other than the BT system) was assessed by measuring total protein levels using sulforhodamine B (SRB) staining in parallel cultures at the time of biomarker measurements, indicated as SRB endpoints. For proliferation assays for adherent cell types, individual cell types are cultured at sub-confluence and relative cell numbers quantified by SRB staining at time points optimized for each system (48 h: 3C and CASM3C systems; 72 h: BT and HDF3CGF systems; 96 h: SAg system). SRB was performed by staining cells with 0.1% SRB after fixation with 10% TCA and reading wells at 560 nm.Viability and proliferation of PBMC (T cells) was quantified by Alamar Blue reduction for the SAg and BT systems. For PBMC viability (referred to as PBMC Cytotoxicity within the assay endpoint names), cells were plated (75,000/well in a 96-well plate) and then chemical samples added for 1 h before addition of activators, SEB and TSST-1 (20 ng/mL final concentration each). Cells were incubated for 90 h. Then, Alamar Blue (20 uL/well) (Invitrogen, Cat DAL1100) was added for 6 h, and the plates were read with a fluorescence microplate reader at 546/580 nm (excitation/emission). For PBMC proliferation, cells were plated and activated as above but incubated for only 16 h prior to addition of Alamar Blue. Plates were read after 6 h.
In the case of `CCc1cccc(CC)c1N`, the outcome was inactive.
For the compound `OCCC(F)(F)C(F)(F)C(F)(F)C(F)(F)F`, the result was inactive.
For the compound `CCCCCCCCCCCCCCO`, the AC50 is 31.2 µM (active).
Turning to `CCCC(CCC)C(=O)O`, the outcome was inactive.
The same measure, in the same setting: the result for `O=C(O)c1cccc(C(=O)O)c1` reads “inactive”.
On the same count and under the same terms, the result for `COc1cc(C(C)C)c2c(c1)S(=O)(=O)N(COc1cc(=O)n3cccc(OCCN4CCCCC4)c3n1)C2=O` reads “inactive”; that for `OCCOCCOCCO`, “inactive”.
On the same count and under the same terms, in the case of `CC(=O)c1ccccc1` it was “inactive”.
Turning to `Cc1cccc(O)c1C`, the result was inactive.
On the same count and under the same terms, the result for `COCc1nnc(-c2ccc[n+]([O-])c2)n1-c1c(Cl)c(Cl)cc2[nH]c(=O)c(=O)[nH]c12` reads “inactive”; that for `CCCCCOC(C)=O`, “inactive”; that for `OCc1ccccc1`, “inactive”.
On to `O=C(O)[C@H](O)[C@@H](O)C(=O)O`, for which the outcome was inactive.
The same measure, in the same setting: in the case of `NC(=O)N(O)[C@@H]1COc2cc(OCc3ccccc3)ccc21` it was “inactive”.
Same read-out and setting: in the case of `CCCOc1ccc(S(=O)(=O)N2CCN(CC)CC2)cc1-c1nc2c(CC)n(Cc3ccccn3)nc2c(=O)[nH]1` it was “inactive”.
For `CC(C)C(=O)Nc1ccc([N+](=O)[O-])c(C(F)(F)F)c1`, the result was inactive.
The same measure, in the same setting: the result for `CC(C)CCCCCCOC(=O)C1CCCCC1C(=O)OCCCCCCC(C)C` (stereo not given) reads “inactive”; that for `C[Si](C)(C)C(F)(F)C(F)(F)C(F)(F)F`, “inactive”; that for `CCCCCCCCCCCCCCCCOS(=O)(=O)O`, “inactive”.
Still for that read-out and setting: in the case of `FC(F)C(F)(F)COCC1CO1` (stereo not given) it was “inactive”.
On to `CC(C)c1nnc2ccc(-c3ocnc3-c3cc(F)ccc3F)cn12`, for which the AC50 is 4.6 µM (active).
Consider `CC(C)CC(C)O` (stereo not given), for which the result was inactive.
On to `NC(N)=O`, for which the result was inactive.
Same read-out and setting: the result for `OC(CCl)CCl` reads “inactive”; that for `Cn1c(=O)c2[nH]cnc2n(C)c1=O`, “inactive”; that for `CCCCCCCCCC`, “inactive”.
The same measure, in the same setting: the result for `c1ccc2ncccc2c1` reads “inactive”; that for `CCCc1ccccc1`, “inactive”; that for `CCCCC(CC)C(=O)OCCOCCOCCOC(=O)C(CC)CCCC` (stereo not given), “inactive”.
With `CC[C@H](C)C(=O)O[C@H]1C[C@H](O)C=C2C=C[C@H](C)[C@H](CC[C@@H](O)C[C@@H](O)CC(=O)O)[C@H]21`, the outcome was inactive.
`FC(F)=C(F)C(F)(F)C(F)(F)C(F)(F)C(F)(F)C(F)(F)C(F)(F)F`: the result was inactive.
Consider `CCc1ccc(O)c(C(C)(C)C)c1`, for which the outcome was inactive.
For the compound `Cn1cc[nH]c1=S`, the outcome was inactive.
Turning to `CCCCCCCC/C=C\CCCCCCCC(=O)OC[C@@H](O)[C@H]1OC[C@H](O)[C@H]1O`, the outcome was inactive.
For `Cc1nc(-c2ccccn2)ncc1C(=O)Nn1cc(C)c2cc(F)ccc21`, the outcome was inactive.
Still for that read-out and setting: the result for `OCc1c[nH]c2ccccc12` reads “inactive”.
`O=S1(=O)CCCO1`: the result was inactive.
Same read-out and setting: in the case of `OC(O)(C(F)C(O)(O)C(F)(F)F)C(F)(F)F` it was “inactive”.
Still for that read-out and setting: in the case of `OC[C@H]1O[C@@](CO)(O[C@H]2O[C@H](CO)[C@@H](O)[C@H](O)[C@H]2O)[C@@H](O)[C@@H]1O` it was “inactive”; in that of `CCCCN1C(=O)[C@@H]([C@H](O)C2CCCCC2)NC(=O)C12CCN(Cc1ccc(Oc3ccc(C(=O)O)cc3)cc1)CC2`, “inactive”.
